Experimental data from PubChem BioAssay (NCI).
Values joined by “and” are separate entries in the source; they are usually repeats but may differ in a detail not shown here. Equal entries are not always repeated. The panel holds about 83,000 compounds, 20% with a hit somewhere; the sample as a whole holds those more often.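 Treatment: one concentration, 48 hours, 96-well format. Scoring: percent growth, with anything below 10 considered active.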 A number with no mark means an inactive call. Active and inactive are the calls of the source.

Each compound was assayed on HL-60(TB) leukemia (assay: NCI-60 one-dose screen, 48 h (100 = growth as untreated, 0 = no growth, -100 = all killed)). Settings: 10 µM unless noted.
For `COc1ccc(C(=O)N2NC(=O)/C(=C/c3ccc(Br)cc3)N=C2c2ccccc2)cc1`, the growth was 4.51% (active).
With `COc1ccc2c(c1)c(-c1noc(C(=O)c3cn(C)c4ccc(Br)cc34)n1)cn2C` the growth was 84.4%.
`CO[C@H](C(=O)[C@@H](O)[C@@H](C)O)[C@@H]1Cc2cc3cc(OC4CC(OC5CC(O)C(O)C(C)O5)C(O)C(C)O4)c(C)c(O)c3c(O)c2C(=O)[C@H]1OC1CC(OC2CC(OC3CC(C)(O)C(O)C(C)O3)C(O)C(C)O2)C(O)C(C)O1` (stereo not given in full) was tested, and the growth was 3.88% (active).
For `S=C(S)N1CCCC1`, the growth was 114% and 110%.
Work on `Nc1ccccc1NC(=O)CCCCC(=O)Nc1ccc2c(c1)/C(=C/c1ccc[nH]1)C(=O)N2` yielded a growth of 89.6%.
With `O=C(Nc1cccc(Cl)c1)c1cc(Cl)ccc1O` the growth was -32.4% (active).
`NC(Cc1ccc(O)cc1)C(=O)N/N=C/c1ccccc1O` (stereo not given) showed a growth of 93.7%.
Compound `COc1ccc(/C=C/C(=O)c2cccc(NS(C)(=O)=O)c2)cc1` has a growth of 79.6%.
In the case of `Cc1ccc(Nn2c(SCC(=O)Nc3nc(-c4ccccc4)cs3)nc(C)c2C)cc1`, the growth was 63.8%.
`COc1cc(CNC(=O)/C=C/C=C/c2ccc3c(c2)OCO3)ccc1OCc1cn(-c2ccc(Cl)c(Cl)c2)nn1` showed a growth of 85.4%.
`COc1ccc(/C(=C/c2cc(OC)c(OC)cc2[N+](=O)[O-])C(=O)O)cc1` showed a growth of 98.5%.
With `OCC1OC(n2cnc3c(=S)nc[nH]c32)C(O)C1O` (stereo not given) the growth was 120% and 50.9%.
Work on `CNC(C)[C@H]1CCC2C3CCC4C[C@@H](N(C)C(=O)c5ccccc5)CC[C@]4(C)C3CC[C@@]21C` (stereo not given in full) yielded a growth of 14.9%.
Work on `COc1cc(CSc2nc3ccc(Cl)cc3c(=O)n2Cc2ccccc2)cc(OC)c1OC` yielded a growth of 14.7%.
`CCC(C)(O)c1ccc(C)cc1` (stereo not given) showed a growth of 97.3%.
`Cc1ccc(Cc2cnc(NC(=O)c3cc(Br)cs3)s2)cc1` was tested, and the growth was 8.08% (active).
`O=C(N/N=C\c1cc(Cl)ccc1O)c1ccncc1` was tested, and the growth was 0% (active).
`O=C(NC[C@H](O)CN1CCc2ccccc2C1)c1cc(NC2COC2)ncn1` gave a growth of 119%.
For `O=C(Nc1ccc(-n2cc(-c3ccncc3)c(-c3ccc(O)c(Cl)c3)n2)cc1)Nc1ccc(Cl)c(C(F)(F)F)c1`, the growth was -4.77% (active).
In the case of `COc1cc2nc(Cl)nc(Nc3ccc(S(=O)(=O)Nc4nccs4)cc3)c2cc1OC`, the growth was 102%.
`Fc1cc2c(cc1Cl)N(c1ncnc3ccc(-c4cnc5[nH]ncc5c4)cc13)CC2` was tested, and the growth was 66.5%.
With `Cn1cc(-c2csc(-c3c[nH]c4ccccc34)n2)c2cccnc21` the growth was 11.5%.
`NS(=O)(=O)c1cnccc1Oc1cccc2cccnc12` gave a growth of 89.5%.
`Cc1cc(N2CCOCC2)nc(N2CCOCC2)n1` gave a growth of 97.9%.
In the case of `CC(=O)c1ccc(NCC(=O)Nc2ccccn2)cc1`, the growth was 109%.
With `O=C1OC(=O)C2C1CC=CC2c1ccccc1` (stereo not given) the growth was 69.1%.
Compound `COc1ccc(-c2ccc3c(c2)sc2nc(-c4ccc(F)cc4)cn23)cc1` has a growth of 92%.
In the case of `O=c1c2sc3ccccc3c2nnn1-c1ccc(F)c(Cl)c1`, the growth was 73.7%.
`O=C1c2c(O)ccc(O)c2C(=O)c2c(NCCNCCO)ccc(NCCNCCO)c21` was tested, and the growth was -28.5% (active) and -59.5% (active).
In the case of `Cn1cnc2c(F)c(Nc3ccc(Br)cc3F)c(C(=O)NOCCO)cc21`, the growth was 16.6%.
`CCCCCCCC/C=C\CCCCCCCCOc1ccccc1CCOP(=O)(O)OCC[N+](C)(C)C` was tested, and the growth was -23% (active).
In the case of `CCCCCC(=O)OCC(=O)O[C@@H]1C[C@]2(C(C)C)O[C@@]1(C)[C@@H]1CC[C@@H](C)[C@H]1[C@@H]2OC(=O)/C=C/c1ccccc1`, the growth was 78.5%.
Work on `NS(=O)(=O)c1ccc(-n2nc(-c3ccc(Br)cc3)ccc2=O)cc1` yielded a growth of 88.5% [100 µM].
In the case of `CC1=C(/C=C/C(C)=C/C=C/C(C)=C/CO)C(C)(C)CCC1`, the growth was 103%.
For `COc1ccc(Cn2c(Br)c3c(c2Br)-c2nc(NC(=O)c4ccc(OC)cc4)sc2CC3)cc1`, the growth was 75.9%.
`CCOC(=O)N1CCN(CCCCOc2ccc(C(C)(C)CC)cc2)CC1` gave a growth of 79.1%.
`Cc1c(C(=O)NC(Cc2ccccc2)C(O)C(=O)NCc2ccc(F)cc2)[nH]c2ccccc2c1=O` (stereo not given) showed a growth of 82%.
Work on `CC(c1ccccn1)C(C)(O)C(C)c1ccccn1` (stereo not given) yielded a growth of 69.8%.
With `CCc1nc2cc(/C=C/C(=O)NO)ccc2c(=O)n1CCc1ccc(F)cc1` the growth was -7.3% (active).
In the case of `O=[N+]([O-])c1ccc(Sc2ccncn2)c([N+](=O)[O-])c1`, the growth was 16.8%.
